{"source": "ChEMBL document CHEMBL1157539", "about": "“Thousands of chemical starting points for antimalarial lead identification” (Nature, 2010)"}
{"system": "Plasmodium falciparum", "test": "GSK_TCMDC: Inhibition of Plasmodium falciparum Dd2 in whole red blood cells, using parasite LDH activity as an index of growth. Test compounds present at 2uM", "assay_type": "functional", "units": {"Inhibition": "%"}}
{"smiles": "COc1ccc(CCN(C)CCOc2ccc(NC(=O)c3cc(SC)cc4c(=O)c5ccccc5[nH]c34)cc2)cc1OC", "Inhibition": 44}
{"smiles": "Br.CCCCCCCNCCNc1cc(C)nc2ccccc12", "Inhibition": 99}
{"smiles": "COc1cc2nc(NCCc3ccccc3)nc(NCc3cc(C)no3)c2cc1OC", "Inhibition": 100}
{"smiles": "Cc1cccc2nc(-c3ccc(-c4cccc(NC(=O)CCc5c[nH]cn5)c4)s3)[nH]c12", "Inhibition": 70}
{"smiles": "CN(C)c1cccc(-c2cnc3ccc(NCc4cccc(Cl)c4)nn23)c1", "Inhibition": 98}
{"smiles": "Cc1nc(O)c2c(ccc3ccc(CNc4ccc(C(=O)N[C@@H](CCC(=O)O)C(=O)O)c(F)c4)cc32)n1", "Inhibition": 96}
{"smiles": "CS(=O)(=O)c1ccc(-n2nc(C(F)(F)F)cc2-c2ccc(C=NOCC(=O)O)o2)cc1", "Inhibition": 0}
{"smiles": "O=C(Nc1ccc(Cl)cc1Cl)NC1CCN(CCCCCNC(=O)C2CC2c2ccc(Cl)c(Cl)c2)CC1", "note": "(configuration not stated)", "Inhibition": 30}
{"smiles": "COc1ccc(CN(C)CCCSc2ccc(NC(=O)c3cccc4c(=O)cc(-c5ccccc5)[nH]c34)cc2)cc1OC", "Inhibition": 94}
{"smiles": "Cc1cc(N)c2cc(NC(=O)/C=C/c3ccccc3)ccc2n1", "Inhibition": 68}
{"smiles": "CCNc1cc(C(=O)N[C@@H](Cc2ccccc2)[C@H](O)CN[C@H]2CCc3ccccc32)cc(N2CCCC2=O)c1", "Inhibition": 99}
{"smiles": "Cc1cccc2nc(-c3ccc(-c4cccc(CNCCCN5CCCC5=O)c4)cc3)[nH]c12.O=C(O)C(F)(F)F", "Inhibition": 3}
{"smiles": "C=CCOc1ccc(-c2c(C)[nH]c(C)c(Br)c2=O)cc1", "Inhibition": 96}
{"system": "HepG2", "test": "GSK_TCMDC: Percent inhibition of human HepG2 cell line. Test compounds present at 10uM.", "assay_type": "functional", "units": {"Inhibition": "%"}}
{"smiles": "CCCc1c(C(=O)Nc2ccc3c(c2)CCN(C2CCC2)CC3)cnn1-c1ccc(Cl)cc1.O=C(O)C(F)(F)F", "Inhibition": 64}
{"smiles": "Cc1ccc(Sc2ccc(NC(=O)CN3CCN(C(=O)c4ccco4)CC3)cc2)cc1C", "Inhibition": 14}
{"smiles": "O=C(CSc1nc(-c2ccccc2Cl)ns1)Nc1ccc2c(c1)OCO2", "Inhibition": 0}
{"smiles": "FC(F)(F)c1ccc2[nH]c(-c3cccc(-c4cccc(CNCc5cnn(-c6ccccc6)n5)c4)c3)nc2c1.O=C(O)C(F)(F)F", "Inhibition": 6}
{"smiles": "O=C(Nc1ccnc(N2CC3CC2CN3Cc2cccc(O)c2)c1)c1ccc(F)cc1.O=C(O)C(F)(F)F", "note": "(configuration not stated)", "Inhibition": 2}
{"smiles": "CN1CCC(C(=O)Nc2cccc(-c3ccc(-c4nc5cc(C(F)(F)F)ccc5[nH]4)s3)c2)CC1", "Inhibition": 29}
{"smiles": "COc1ccc2ncc(F)c([C@H](O)CN3CCC(NCc4ccc5c(c4)OCCO5)CC3)c2c1.Cl", "Inhibition": 1}
{"smiles": "COc1ccc(C(C)Nc2nc(N)c3cc(OC)c(OC)cc3n2)cc1.Cl", "note": "(configuration not stated)", "Inhibition": 23}
{"smiles": "Cc1ccc(C)c(NC(=O)Nc2ccc(C)c(-c3ccc(C(=O)Nc4ccncc4)cc3)c2)c1", "Inhibition": 46}
{"smiles": "Cc1ccc(C(=O)Nc2cccc(CN3CCCN(Cc4ccc(O)cc4)CC3)c2)cc1.O=C(O)C(F)(F)F", "Inhibition": 0}
{"smiles": "NC(=O)c1ccc(C(=O)Nc2cccc(-c3csc(-c4nc5ccccc5[nH]4)c3)c2)cc1", "Inhibition": 14}
{"smiles": "O=C(Nc1ccc(OC2CCN(Cc3ccsc3)C2)c(Cl)c1)c1ccsc1.O=C(O)C(F)(F)F", "note": "(configuration not stated)", "Inhibition": 4}
{"smiles": "COc1cccc(CN2CCCN(Cc3cccc(NC(=O)c4ccc(Cl)c(Cl)c4)c3)CC2)c1.O=C(O)C(F)(F)F", "Inhibition": 26}
{"smiles": "CCN(CC)CCCNc1c2ccccc2nc2ccccc12.Cl", "Inhibition": 17}
{"smiles": "Cc1ccc(Cn2ncc(NC3CCNCC3)c(Cl)c2=O)cc1NC(=O)Nc1ccc(-c2ccccc2)cc1.O=C(O)C(F)(F)F", "Inhibition": 18}
{"smiles": "CC(C)NCc1ccc(-c2ccc(NC(=O)c3cccc(C#N)c3)cc2)cc1.O=C(O)C(F)(F)F", "Inhibition": 40}
{"smiles": "Cc1ccccc1N1CCN(c2ccc(C(=O)Nc3ccccc3)cn2)CC1.O=C(O)C(F)(F)F", "Inhibition": 44}
{"smiles": "Cc1cc(C2CCN(CCCCNC(=O)c3ccc(NC(=O)c4ccc(Cl)cc4)cc3)CC2)c(C)cc1OCc1nccn1C.Cl", "Inhibition": 18}
{"smiles": "N#Cc1cccc(CN(Cc2ccc(Cl)c(Cl)c2)S(=O)(=O)c2cccc([N+](=O)[O-])c2)c1", "Inhibition": 3}
{"smiles": "CCN(CCCN1CCCCC1)c1cc(C)nc(Nc2cc(Cl)cc(Cl)c2)n1.O=C(O)C(F)(F)F", "Inhibition": 34}
{"smiles": "Cc1noc(C)c1-c1cccc(CNCc2cccc(-c3cccc(-c4nc5cccc(C)c5[nH]4)c3)c2)c1.O=C(O)C(F)(F)F", "Inhibition": 15}
{"smiles": "CN(c1ccc2c(c1)nc(NCc1ccc(F)cc1)n2C)c1ccnc(Nc2ccc(CS(C)(=O)=O)cc2)n1.Cl", "Inhibition": 48}
{"smiles": "CNC(=O)/C=C/c1cc(NC(=O)Nc2ccnc3c(Br)cccc23)ccc1OC", "Inhibition": 12}
{"smiles": "Cc1cccc2nc(-c3ccc(-c4ccc(NC(=O)Nc5cccc(C#N)c5)cc4)cc3)[nH]c12", "Inhibition": 28}
{"smiles": "COc1ccc(CNC2CCN(C)CC2)cc1-c1ccc(S(=O)(=O)NC2CCC2)c(F)c1.O=C(O)C(F)(F)F", "Inhibition": 96}
{"smiles": "COc1cc(NC(=O)N2CCc3cc(OC)c(OCCN4CCCCC4)cc32)cc(C(F)(F)F)c1.O=C(O)C(=O)O", "Inhibition": 9}
{"smiles": "COc1ccc(CCN(C)CCOc2ccc(NC(=O)c3cc(SC)cc4c(=O)c5ccccc5[nH]c34)cc2)cc1OC", "Inhibition": 7}
{"smiles": "Br.CCCCCCCNCCNc1cc(C)nc2ccccc12", "Inhibition": 58}
{"smiles": "COc1cc2nc(NCCc3ccccc3)nc(NCc3cc(C)no3)c2cc1OC", "Inhibition": 5}
{"smiles": "Cc1cccc2nc(-c3ccc(-c4cccc(NC(=O)CCc5c[nH]cn5)c4)s3)[nH]c12", "Inhibition": 2}
{"smiles": "CN(C)c1cccc(-c2cnc3ccc(NCc4cccc(Cl)c4)nn23)c1", "Inhibition": 11}
{"smiles": "Cc1nc(O)c2c(ccc3ccc(CNc4ccc(C(=O)N[C@@H](CCC(=O)O)C(=O)O)c(F)c4)cc32)n1", "Inhibition": 41}
{"smiles": "CS(=O)(=O)c1ccc(-n2nc(C(F)(F)F)cc2-c2ccc(C=NOCC(=O)O)o2)cc1", "Inhibition": 0}
{"smiles": "O=C(Nc1ccc(Cl)cc1Cl)NC1CCN(CCCCCNC(=O)C2CC2c2ccc(Cl)c(Cl)c2)CC1", "note": "(configuration not stated)", "Inhibition": 67}
{"smiles": "COc1ccc(CN(C)CCCSc2ccc(NC(=O)c3cccc4c(=O)cc(-c5ccccc5)[nH]c34)cc2)cc1OC", "Inhibition": 15}
{"smiles": "Cc1cc(N)c2cc(NC(=O)/C=C/c3ccccc3)ccc2n1", "Inhibition": 20}
{"smiles": "CCNc1cc(C(=O)N[C@@H](Cc2ccccc2)[C@H](O)CN[C@H]2CCc3ccccc32)cc(N2CCCC2=O)c1", "Inhibition": 8}
{"smiles": "Cc1cccc2nc(-c3ccc(-c4cccc(CNCCCN5CCCC5=O)c4)cc3)[nH]c12.O=C(O)C(F)(F)F", "Inhibition": 6}
{"smiles": "C=CCOc1ccc(-c2c(C)[nH]c(C)c(Br)c2=O)cc1", "Inhibition": 5}
